Measured values reported in PubChem BioAssay AID687001 (Broad Institute, 2013).
Results with a measured potency or affinity are listed apart.

Molecular target: Protein S100-A4 (Homo sapiens) (UniProt P26447)
Assay: human S100A4 peptide interaction inhibition curves – biochemical, fluorescence polarization, cherry-picked hits, dose response (AID 687001);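 also: 0% = DMSO neutral control wells and -100% = TFP positive control wells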
Conditions: FP, S100A4/TAMRA-myosin IIA peptide binding; series mostly up to 11 µM; activity change, negative = inhibition: at the top concentration;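 active = signal-lowering compounds whose fitted half-maximal concentration is at or below twice the top tested dose in every run; inconclusive = runs disagree, flat 30 to 70% inhibition, or poor curve fit; inactive = the rest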

Chain of Protein S100-A4 (Homo sapiens) (P26447 whole entry, looked up): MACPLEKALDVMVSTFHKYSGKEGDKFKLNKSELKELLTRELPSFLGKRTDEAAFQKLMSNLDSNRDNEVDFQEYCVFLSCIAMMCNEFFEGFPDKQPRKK

Activity change, negative = inhibition, inactive:
COC(=O)c1ccc2c(=O)n(CCCCCC(=O)NC3CCCCC3)c(=O)[nH]c2c1 2.1%
COc1ccccc1N(C)S(=O)(=O)c1ccc(C(=O)NCC2CCCCC2)cc1 11.9%
O=C(OCc1ccccc1)/C(=C/c1ccccc1Cl)NC(=O)c1ccco1 1.77%
Cc1noc(C)c1NC(=O)Nc1ccc2c(c1)C(=O)N([C@H](C)CO)C[C@@H](C)[C@@H](CN(C)S(=O)(=O)c1ccc(Cl)cc1)OCCCC[C@H](C)O2 14.8%
COc1ccc(CN(C)C[C@@H]2Oc3ccc(NC(=O)Cc4ccccc4)cc3CC(=O)N([C@@H](C)CO)C[C@H]2C)cc1 7.7%
COc1ccc(C=O)cc1COc1ccc2c(c1)OCO2 -4.28%
CCCNC(=O)[C@@H]1[C@@H](CO)[C@@H]2Cn3c(cccc3=O)[C@@H]2N1C(=O)C1CCC1 2.72%
O=S(=O)(NC(=NCc1ccccc1)c1ccccc1)c1ccccc1 -3.1%
C[C@H](CO)N1C[C@H](C)[C@H](CN(C)C)Oc2ccc(NS(=O)(=O)c3ccccc3)cc2CC1=O 3.87%
Cc1nn(-c2ccc(N3CCOCC3)nn2)c(C)c1CCC(=O)N1CCN(C)CC1 -0.085%
C[C@H]1CCCCO[C@H](CN(C)Cc2ccc(C(F)(F)F)cc2)[C@@H](C)CN([C@@H](C)CO)C(=O)c2cc(NC(=O)Nc3ccc4c(c3)OCO4)ccc2O1 13.1%
COc1ccc(NC(=O)Nc2ccc3c(c2)C(=O)N([C@H](C)CO)C[C@H](C)[C@H](CN(C)Cc2ccc(C(F)(F)F)cc2)OCCCC[C@H](C)O3)cc1 2.09%
COc1ccc(C2SCCN2S(=O)(=O)c2ccc(F)cc2)cc1OC (stereo not drawn) -4.85%
